Sa growth 42C: blocks Staphylococcus aureus growth. actives 0.53% (n = 170,000). S. aureus RN4220 growth, OD600, 20 h, 42 °C; active compounds read low. relative growth, % (concentration not given with the values);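 active means relative growth at most 50% at the other temperature and 20+ points below 30 °C, or under 10% at both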
S aureus helic: blocks Staphylococcus aureus DNA helicase; purified S. aureus helicase, fluorescence unwinding assay; inhibition, % (no concentration beside the values); actives 0.05% (n = 120,000); AID 485395; in the data active means inhibition above about 25%, passing the limit was not always enough;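 further: 0% = mean of negative control wells and 100% = mean of positive control wells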
Numbers without * were called inactive; · = not tested or not shown. This excerpt belongs to a sample that is enriched for hits.

SMILES	Sa growth 42C	S aureus helic
Cc1ccc(NC(=O)COC(=O)C2CCN(C(=O)OC(C)(C)C)CC2)cc1C	103	-11
CCCCCN1C(C(=O)c2ccccc2)=C(NC(C)=O)c2ccccc2S1(=O)=O	112	·
Cc1c(C(=O)Oc2cccc3cccnc23)oc2ccccc12	97	3
CC(=O)Nc1nnc(-c2cccs2)o1	·	-4
CCn1cc(C(=O)NCC(C)C)c(=O)c2cc(F)c(N3CCN(C(=O)c4ccco4)CC3)cc21	113	3
C=CCn1c(=N)n(CC(=O)C(C)(C)C)c2ccccc21	80	10
CCn1nc(C(=O)N2CCCSC2=Nc2ccccc2)c2ccccc2c1=O	98	23
O=C1c2ccccc2C(=O)c2c1oc1c3c(ccc21)OCN(C1CCCC1)C3	97	32
O=c1ccsn1Cc1ccccc1	-0.8*	26
CCCn1nc(C(=O)N2CCc3ccccc32)c2ccccc2c1=O	46*	-6
CCCC1CCC(c2ccc(C(=O)CCN(C)C)cc2)CC1 (centres undefined)	-0.5*	20
CCn1c(SCC2CCCCO2)nnc1-c1cccs1 (centres undefined)	109	-2
CCCNC(=O)c1c(OC)cccc1OC	86	-2
Cc1cccc2nc(-c3ccco3)c(Nc3ccc4c(c3)OCO4)n12	111	·
COc1c(O)c2ccccc2[nH]c1=O	119	7
CCOC(=O)c1sc(SC#N)c(C(=O)OCC)c1C	70	-19
COc1cccc(Cn2nnc3c(=O)[nH]c(C4CCN(C(=O)c5ccccc5Cl)CC4)nc32)c1	0.4*	·
COc1ccc(-c2cc(C(F)F)nc(-n3nc(C)cc3C)n2)cc1	107	13
c1ccc(Nc2nc3nonc3nc2Nc2ccccc2)cc1	-1.6*	-8
O=C1c2ccccc2-c2nc3ccccc3nc21	5.6*	42
C[n+]1ccc(/C=C/c2ccc(N3CCCC3)o2)cc1	98	57*
CCCCn1c(-c2ccccc2)nc(=S)c2c1CCCC2	87	3
COc1ccc(NC(=O)CCS(=O)(=O)c2nc(-c3cccs3)cc(C(F)(F)F)n2)cc1	88	·
O=C(N/N=C/c1ccccc1)c1cc(-c2ccccc2)n[nH]1	94	16
Nc1ccccc1NCCc1ccccc1	9.1*	-75
SMILES	Sa growth 42C	S aureus helic
CC1=C(C)C(=O)C(NCc2ccccn2)=CC1=O	24	1
CS(=O)(=O)c1ccc(C(O)[C@H](CF)NC(=O)C(Cl)Cl)cc1 (some centres undefined)	-0.8*	·
Cc1ccc(-c2cc(C(F)F)nc(NCc3ccco3)n2)cc1	106	19
O=C(NC(=S)Nc1cccc2c(O)cccc12)C1CC1	52	15
CC1COc2c(N3CCN(C)CC3)c(F)cc3c(=O)c(C(=O)O)cn1c23 (centres undefined)	-0.5*	·
CC(C)c1cccc(C(C)C)c1N1C(=O)C=CC1=O	6.7*	·
Cc1cc(=O)[nH]c2ccc(S(N)(=O)=O)cc12	115	10
CCN(CC(=O)NC1CCS(=O)(=O)C1)c1nc(-c2cccnc2)nc2sc3c(c12)CCCC3 (centres undefined)	86	14
CC1(C)SC(CNC(=O)Cc2ccccc2)NC1C(=O)O (centres undefined)	103	·
CN(Cc1ccccc1)C(=O)c1cccs1	98	11
O=C(NCCN1CCOCC1)Nc1c[nH]c2ccccc2c1=O	96	11
Cc1ccc(C)c(N=C2SCCCN2C(=O)c2ccc(C#N)cc2)c1	103	8
Cc1cccc(OC(=O)c2cc(-c3ccc4c(c3)OCCO4)on2)c1C	0.1*	·
O=c1c2c(nc3c(-c4ccccc4)c[nH]n13)CCC2	0.1*	18
O=S1(=O)C=CC(Nc2ccccc2Cl)C1 (centres undefined)	105	7
N=C1C(c2ccccc2)=C(O)CN1NC(=O)CSc1nc2ccccc2[nH]1	102	-6
O=C(Cc1ccccc1)Oc1cccc2cccnc12	·	21
COc1ccc(-c2cc(C3CC3)nc(SCC(=O)O)c2C#N)cc1	88	25
Nc1ccccc1N1CCCC1	2.8*	11
Nc1nnc2c(Nc3ccccc3)nc3nonc3n12	98	-1
CCOc1ccc2c(c1)s/c(=N\C(=S)NC(=O)CN1C(=O)CCC1=O)n2C	109	19
O=c1c(=NNc2ccccc2)c(=O)c2ccccc12	99	·
CCCc1nnc(NC(=O)c2nc(S(=O)(=O)Cc3ccc(C)cc3)ncc2Cl)s1	4.1*	·
O=C(Nc1nnc(-c2ccc(Cl)cc2)o1)C1CC1	2.6*	6
COc1ccc(CCNC(=O)Cn2cnc3c(cnn3-c3ccccc3)c2=O)cc1OC	105	6
CN(Cc1ccccc1)S(=O)(=O)c1ccc(C(=O)Nc2nnc(-c3ccco3)o2)cc1	83	4
O=S(=O)(/N=C(\Nc1ccncc1)c1ccccc1)c1ccccc1	108	-1

Compound activity deposited in PubChem BioAssay by ICCB-Longwood Screening Facility, Harvard Medical School.
